Several values for one entry are separate records, joined by “and”; a condition that tells them apart may be missing. Equal entries are not always repeated. Some structures have more than one record in an assay (separate samples or runs), and their calls can disagree. Activity calls are given as the source filed them. The calls were made as follows: active = hit-call score of the fitted dose curve at least 0.9, where 1 is the maximum; inactive = score below 0.9.
Tests used:
[1] = read-out: TIMP metallopeptidase inhibitor 1 (TIMP1), TIMP1 (gene 7076); assay: BSK_hDFCGF_TIMP1: BioMAP Diversity Plus: hDFCGF Assay for TIMP metallopeptidase inhibitor 1 (TIMP1) Biomarker Activity (AID 2283062); settings: primary human foreskin fibroblasts; actives raise or lower the signal
Outline: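 ELISA readout of TIMP-1 from human dermal foreskin fibroblast cultures 24 h post-dosing. Curves were fitted in both directions against DMSO baseline, with SRB total-protein staining in parallel cultures as a cytotoxicity check.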

[2] = read-out: Monokine induced gamma interferon (MIG), CXCL9 (gene 4283); assay: BSK_hDFCGF_MIG: BioMAP Diversity Plus: hDFCGF Assay for Monokine induced gamma interferon (MIG) Biomarker Activity (AID 2283063); settings: primary human foreskin fibroblasts; actives raise or lower the signal
Outline: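 Fibroblasts (human foreskin, primary) dosed, 24 h, MIG by ELISA; fit bidirectional vs DMSO.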

[3] = read-out: Matrix Metallopeptidase 1 (MMP1), MMP1 (gene 4312); assay: BSK_hDFCGF_MMP1: BioMAP Diversity Plus: hDFCGF Assay for Matrix Metallopeptidase 1 (MMP1) Biomarker Activity (AID 2283064); settings: primary human foreskin fibroblasts; actives raise or lower the signal
Outline: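 Human foreskin fibroblasts exposed to chemical for 24 h; MMP1 detected by ELISA, with DMSO as baseline for bidirectional fitting.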

[4] = read-out: Vascular cell adhesion molecule 1 (VCAM1), VCAM1 (gene 7412); assay: BSK_hDFCGF_VCAM1: BioMAP Diversity Plus: hDFCGF Assay for Vascular cell adhesion molecule 1 (VCAM1) Biomarker Activity (AID 2283065); settings: primary human foreskin fibroblasts; actives raise or lower the signal;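 as to AC50: VCAM-1 protein level quantified by ELISA after 24 h chemical exposure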
Outline: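 ELISA read-out of VCAM-1 on human skin fibroblasts, 24 h post-dose; gain or loss of signal fitted bidirectionally against DMSO baseline.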

[5] = read-out: Plasminogen activator inhibitor-1 (PAI1), SERPINE1 (gene 5054); assay: BSK_hDFCGF_PAI1: BioMAP Diversity Plus: hDFCGF Assay for Plasminogen activator inhibitor-1 (PAI1) Biomarker Activity (AID 2283066); settings: primary human foreskin fibroblasts; actives raise or lower the signal
Outline: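 Fibroblasts from human foreskin were treated with test chemical. After 24 h, PAI-1 was measured by ELISA. Activity was fitted in both directions relative to DMSO.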

[6] = read-out: Intercellular Adhesion Molecule 1 (ICAM1), ICAM1 (gene 3383); assay: BSK_KF3CT_ICAM1: BioMAP Diversity Plus: KF3CT Assay for Intercellular Adhesion Molecule 1 (ICAM1) Biomarker Activity (AID 2283067); settings: primary human keratinocytes with fibroblasts; actives raise or lower the signal
Outline: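 ELISA readout of ICAM-1; KF3CT human skin co-culture (keratinocytes + foreskin fibroblasts), 24 h post-dose; gain/loss fit vs DMSO baseline.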

[7] = read-out: Interferon-gamma inducible Protein 10 (IP10), CXCL10 (gene 3627); assay: BSK_KF3CT_IP10: BioMAP Diversity Plus: KF3CT Assay for Interferon-gamma inducible Protein 10 (IP10) Biomarker Activity (AID 2283068); settings: primary human keratinocytes with fibroblasts; actives raise or lower the signal
Outline: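 KF3CT co-culture (keratinocytes + foreskin fibroblasts), 24 h compound, IP-10 by ELISA; bidirectional fit vs DMSO baseline.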

[8] = BSK_KF3CT_SRB: Viability Assessment in the BioMAP Diversity Plus: KF3CT Assay (AID 2283069); settings: primary human keratinocytes with fibroblasts;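 also: read 24 h after compound addition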
Outline: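 Overt cytotoxicity is assessed as total protein by sulforhodamine B staining in parallel human skin co-cultures at 24 h after dosing. DMSO serves as negative control and baseline.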

[9] = read-out: Interleukin-1 alpha (IL1a), IL1A (gene 3552); assay: BSK_KF3CT_IL1a: BioMAP Diversity Plus: KF3CT Assay for Interleukin-1 alpha (IL1a) Biomarker Activity (AID 2283070); settings: primary human keratinocytes with fibroblasts; actives raise or lower the signal
Outline: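 Readout is IL-1a level by ELISA, compared bidirectionally with DMSO as baseline. Cells: human keratinocytes co-cultured with foreskin fibroblasts, harvested 24 h post-dose.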

[10] = read-out: TIMP metallopeptidase inhibitor 2 (TIMP2), TIMP2 (gene 7077); assay: BSK_KF3CT_TIMP2: BioMAP Diversity Plus: KF3CT Assay for TIMP metallopeptidase inhibitor 2 (TIMP2) Biomarker Activity (AID 2283071); settings: primary human keratinocytes with fibroblasts; actives raise or lower the signal
Outline: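 Chemicals were dosed onto human skin primary co-cultures of keratinocytes and foreskin fibroblasts, and TIMP-2 was measured by ELISA after 24 hours. Activity in either direction was fitted relative to DMSO.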

[11] = read-out: Transforming growth factor beta 1 (TGFb1), TGFB1 (gene 7040); assay: BSK_KF3CT_TGFb1: BioMAP Diversity Plus: KF3CT Assay for Transforming growth factor beta 1 (TGFb1) Biomarker Activity (AID 2283072); settings: primary human keratinocytes with fibroblasts; actives raise or lower the signal
Outline: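 KF3CT co-culture (keratinocytes + fibroblasts), 24 h exposure → TGF-b1 ELISA → bidirectional fit, DMSO = baseline. Parallel SRB total-protein staining (0.1% SRB, 10% TCA fixation, 560 nm) for cytotoxicity.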

[12] = read-out: C-C motif chemokine 2 (Homo sapiens) (UniProt P13500); assay: BSK_KF3CT_MCP1: BioMAP Diversity Plus: KF3CT Assay for Monocyte Chemoattractant Protein 1 (MCP1/CCL2) Biomarker Activity (AID 2283073); settings: primary human keratinocytes with fibroblasts; actives raise or lower the signal
Outline: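 KF3CT skin co-culture (keratinocytes/foreskin fibroblasts), 24 h post-dose; MCP-1 by ELISA; gain/loss of signal fit bidirectionally vs DMSO baseline.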

[13] = read-out: Matrix Metallopeptidase 9 (MMP9), MMP9 (gene 4318); assay: BSK_KF3CT_MMP9: BioMAP Diversity Plus: KF3CT Assay for Matrix Metallopeptidase 9 (MMP9) Biomarker Activity (AID 2283074); settings: primary human keratinocytes with fibroblasts; actives raise or lower the signal;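 as to AC50: MMP9 protein level quantified by ELISA in the co-culture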
Outline: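 Values come from bidirectional fitting relative to DMSO of MMP-9 levels, which were measured by ELISA. Measurements were taken 24 h after chemical dosing of a keratinocyte and foreskin fibroblast co-culture.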

[14] = read-out: urokinase plasminogen activator (uPA), PLAU (gene 5328); assay: BSK_KF3CT_uPA: BioMAP Diversity Plus: KF3CT Assay for urokinase plasminogen activator (uPA) Biomarker Activity (AID 2283075); settings: primary human keratinocytes with fibroblasts; actives raise or lower the signal
Outline: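 Values derive from bidirectional fitting against DMSO controls. Keratinocyte/foreskin fibroblast co-cultures received chemical; 24 h later uPA was detected by ELISA, with SRB total-protein staining in parallel wells for overt cytotoxicity.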

CD40, CD40 (gene 958) = assay: BSK_LPS_CD40: BioMAP Diversity Plus: LPS Assay for CD40 Biomarker Activity (AID 2283076); settings: primary human HUVEC with PBMC; actives raise or lower the signal
Outline: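 ELISA readout of CD40 in HUVEC/PBMC co-culture (BSK_LPS system), 24 h post-dosing; bidirectional curve fit, DMSO baseline; parallel SRB total-protein staining for cytotoxicity.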

[15] = read-out: E-selectin (Homo sapiens) (UniProt P16581); assay: BSK_LPS_Eselectin: BioMAP Diversity Plus: LPS Assay for Eselectin Biomarker Activity (AID 2283077); settings: primary human HUVEC with PBMC; actives raise or lower the signal
Outline: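 ELISA readout of E-selectin, 24 h post-dose, HUVEC + PBMC co-culture (LPS system). Gain or loss of signal vs DMSO baseline, bidirectional fit.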

[16] = read-out: Interleukin-8 (IL8), CXCL8 (gene 3576); assay: BSK_LPS_IL8: BioMAP Diversity Plus: LPS Assay for Interleukin-8 (IL8) Biomarker Activity (AID 2283078); settings: primary human HUVEC with PBMC; actives raise or lower the signal
Outline: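 HUVEC + PBMC co-culture, LPS-activated; test chemicals dosed, IL-8 read by ELISA at 24 h. Bidirectional curve fit vs DMSO baseline (gain or loss of signal).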

[17] = BSK_LPS_SRB: Viability Assessment in the BioMAP Diversity Plus: LPS Assay (AID 2283079); settings: primary human HUVEC with PBMC;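 also: total protein by sulforhodamine B absorbance as a cytotoxicity measure; measured one day after compound addition; fitted in both directions against DMSO so loss or gain of signal counts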
Outline: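 HUVEC + PBMC co-culture, LPS-stimulated; compound 24 h. 10% TCA fix, 0.1% SRB stain, A560. Bidirectional fit vs DMSO.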

[18] = read-out: Interleukin-1 alpha (IL1a), IL1A (gene 3552); assay: BSK_LPS_IL1a: BioMAP Diversity Plus: LPS Assay for Interleukin-1 alpha (IL1a) Biomarker Activity (AID 2283080); settings: primary human HUVEC with PBMC; actives raise or lower the signal
Outline: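 HUVEC/PBMC co-culture, LPS system; 24 h after dosing; IL-1a by ELISA; gain or loss of signal fitted bidirectionally vs DMSO baseline.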

Measured: AC50

E-selectin (Homo sapiens), sequence (P16581 whole entry, looked up): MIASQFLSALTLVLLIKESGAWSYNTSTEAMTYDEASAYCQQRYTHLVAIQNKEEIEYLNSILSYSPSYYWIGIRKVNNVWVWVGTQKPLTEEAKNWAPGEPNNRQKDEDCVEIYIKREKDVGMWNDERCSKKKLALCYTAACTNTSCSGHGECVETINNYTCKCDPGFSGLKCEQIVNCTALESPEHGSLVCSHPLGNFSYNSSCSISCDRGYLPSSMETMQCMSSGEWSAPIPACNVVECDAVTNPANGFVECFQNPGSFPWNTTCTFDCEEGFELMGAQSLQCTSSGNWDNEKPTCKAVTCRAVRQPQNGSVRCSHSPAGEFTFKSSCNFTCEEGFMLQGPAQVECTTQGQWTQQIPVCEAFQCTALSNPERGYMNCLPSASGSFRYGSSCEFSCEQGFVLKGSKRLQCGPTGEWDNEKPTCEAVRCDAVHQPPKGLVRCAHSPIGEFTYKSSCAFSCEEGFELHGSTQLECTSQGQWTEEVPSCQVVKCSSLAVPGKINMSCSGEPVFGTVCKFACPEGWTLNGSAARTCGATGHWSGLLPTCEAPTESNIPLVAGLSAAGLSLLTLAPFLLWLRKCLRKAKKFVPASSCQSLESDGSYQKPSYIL

O=C(O)c1ccccc1C(c1ccc(O)cc1)c1ccc(O)cc1
inactive: all assays above

O=c1c(-c2ccc(O)cc2)coc2cc(O)ccc12
active: [13] 20 µM
inactive: all other assays above

Oc1cc2ccccc2c2ccccc12
active: [1] 3.41 µM | [2] 2.78 µM | [3] 2.93 µM | [4] 2.07 µM | [5] 2.4 µM | [6] 6.96 µM | [7] 7.34 µM | [9] 6 µM | [10] 7.99 µM | [11] 6.02 µM | [12] 6.26 µM | [13] 5.66 µM | [14] 7.13 µM | CD40, CD40 (gene 958) 5.93 µM | [15] 11.1 µM | [16] 12.6 µM | [17] 12.1 µM | [18] 7.63 µM
inactive: [8]

Cc1cc(CCN2CCN(c3nsc4ccccc34)CC2)cc2c1NC(=O)CC2(C)C
active: [1] 9.33 µM | [2] 10.9 µM | [3] 8.43 µM | [4] 5.57 µM | [5] 14.6 µM | [6] 29.6 µM | [7] 33.4 µM | [8] 11.7 µM | [9] 26.6 µM | [10] 20 µM | [11] 13.2 µM | [12] 28.8 µM | [13] 16.5 µM | [14] 13.4 µM | CD40, CD40 (gene 958) 14.3 µM | [15] 30 µM | [16] 19.5 µM | [17] 32.8 µM | [18] 10.3 µM

C[C@@H]1C[C@H]2[C@@H]3CCC4=CC(=O)C=C[C@]4(C)[C@@]3(F)[C@@H](O)C[C@]2(C)[C@@]1(O)C(=O)COP(=O)(O)O
inactive: [1] | [2] | [3] | [4] | [5] | [6] | [7] | [8] | [9] | [10] | [11] | [12] | [13] | [14] | CD40, CD40 (gene 958) | [15] | [16] | [17] | [18]
active: [1] 2.65 µM | [3] 1.42 µM and 386 nM | [4] 8.68 µM

CC(C)(C)c1cc(C(C)(C)C)c(O)c(C(C)(C)C)c1
active: [1] 31.8 µM | [2] 33.5 µM | [3] 33.1 µM | [4] 31.5 µM | [5] 32.2 µM | [7] 32.8 µM | [13] 36.2 µM
inactive: all other assays above

COC(=O)CCCCC(=O)OC
inactive: all assays above

CC#C[C@]1(O)CC[C@H]2[C@@H]3CCC4=CC(=O)CCC4=C3[C@@H](c3ccc(N(C)C)cc3)C[C@@]21C
inactive: [1] | [2] | [4] | [7] | [8] | [9] | [10] | [11] | [14]
active: [3] 26.1 µM | [5] 11.2 µM | [6] 20 µM | [12] 34.2 µM | [13] 24.1 µM | CD40, CD40 (gene 958) 33.8 µM | [15] 30.5 µM | [16] 32.6 µM | [17] 27.9 µM | [18] 31.3 µM

CCCCCCCC(=O)O
inactive: all assays above

C#C[C@]1(O)CC[C@H]2[C@@H]3CCC4=CC(=O)CC[C@@H]4[C@H]3CC[C@@]21C
active: [15] 6.29 µM | [16] 4.87 µM | [17] 5.96 µM
inactive: all other assays above

Reference: PubChem BioAssay (EPA / NIEHS)
